Assay results as given in PubChem BioAssay AID1745848 (National Center for Advancing Translational Sciences (NCATS), 2022).
About 940 (45%) of roughly 2,100 compounds were called active. Another 48% or so got no clear call; they are omitted. Calls come from the whole dose curve; as a rule, active = well fitted inhibition curve with a large enough effect; inconclusive = small, poorly fitted or top-dose-only effect; inactive = no such curve, though single readings can be large or run the other way. So high a share suggests a set chosen from earlier hits. Some of the results follow.
Potency is the fitted concentration of half-maximal effect.

Test: Confirmatory qHTS for Inhibitors of ATXN expression; note: nearly all actives have a fitted effect of over 65% in size
Details: ATXN2-luciferase reporter cells, luminescence, 24 h; series mostly up to 11.5 µM
Summary of the method: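 A titration, incubated 24 h with reporter cells expressing ATXN2-luciferase. Luminescence (SteadyGlo) gives ATXN2 expression, multiplexed GF-AFC fluorescence gives viability; normalised to DMSO and medium-only wells.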
With `CN(C)CCNC(=O)c1ccc(Cl)c2cc3ccccc3nc12` the Potency was 6.31 µM (active). For `C/C(=N\NC(=O)C1CCCN(S(=O)(=O)c2ccccc2)C1)c1ccccn1` (stereo not drawn), the Potency was 0.794 µM (active). With `Oc1ccc(Cl)c2cccnc12` the Potency was 28.2 µM (active). In the case of `Cn1nnnc1Sc1ncnc2scc(-c3ccsc3)c12`, the Potency is reported as 14.1 µM (active). For `CCCCC(=O)NC(c1ccc(Cl)cc1Cl)c1ccc2cccnc2c1O` (stereo not drawn), the Potency was 0.708 µM (active). For `N#Cc1c(N)n(C2OC(CO)C(O)C2O)c2ncnc(N)c12` (stereo not drawn), the Potency was 0.398 µM (active). With `C/C(=N\NC(=O)c1cc(C2CC2)nc2ccccc12)c1ccc(O)cc1O` the Potency was 3.55 µM (active). In the case of `COc1cc(OC)c2cc(C(=O)N/N=C/c3cccc(OC)c3O)[nH]c2c1`, the Potency is reported as 3.55 µM (active). With `CCCC(=O)NC(c1ccco1)c1cc(Cl)c2cccnc2c1O` (stereo not drawn) the Potency was 11.2 µM (active). In the case of `CCc1cc(C)cc(OCCNC(=O)c2cncc(Br)c2)c1`, the Potency is reported as 25.1 µM (active). With `O=C(CSc1nnc(-c2ccc(Br)cc2)o1)Nc1cccc(C(=O)O)c1` the Potency was 3.16 µM (active). With `O=C(CP(=O)(c1ccccc1)c1ccccc1)N/N=C/c1cc(Br)cc(Br)c1O` the Potency was 1.58 µM (active). For `CCOC(=O)c1ccc2ncc(C(=O)OCC)c(Nc3ccc(N4CCOCC4)cc3)c2c1`, the Potency was 3.98 µM (active). In the case of `Cc1nc(-c2ccc(F)cc2)c(CC(=O)N(C)CC(=O)Nc2ccc(Cl)c(C(F)(F)F)c2)s1`, the Potency is reported as 25.1 µM (active). For `CC[C@H]1CN2CCc3cc(OC)c(OC)cc3C2C[C@@H]1C[C@H]1NCCc2cc(OC)c(OC)cc21` (stereo partly drawn), the Potency was 0.316 µM (active). In the case of `Cc1cc(C(=O)N/N=C/c2ccc([N+](=O)[O-])s2)n[nH]1`, the Potency is reported as 8.91 µM (active). With `NC(c1csc(Nc2nccc(C(F)(F)F)n2)n1)C1CCCCC1` (stereo not drawn) the Potency was 3.55 µM (active). For `CC(=NNC(=O)c1ccncc1)c1ccc(O)cc1O`, the Potency was 12.6 µM (active). With `CC(C)(C)c1ccc(CC(=O)N2CCC2(C)C(=O)Nc2cnc3ccccc3c2)cc1` (stereo not drawn) the Potency was “inactive”. For `CCC(=O)NC(c1ccc(OC)c(OC)c1)c1cc(Cl)c2cccnc2c1O` (stereo not drawn), the Potency was 2.82 µM (active). For `O=S(=O)(Nc1cccc2cccnc12)c1ccccc1`, the Potency was 1.58 µM (active). In the case of `O=C(CSc1ccc2ccccc2n1)N/N=C/c1ccccc1O`, the Potency is reported as 14.1 µM (active). With `CCN1CCN(c2ccc(S(=O)(=O)N3CCCCC3)cc2NC(=O)/C=C/c2ccc([N+](=O)[O-])cc2)CC1` the Potency was 2 µM (active). For `CCOc1cc(CNCCO)cc(Br)c1OCc1ccccc1`, the Potency was 12.6 µM (active). With `O=C(CCc1ccccc1)NC(c1cccs1)c1cc(Cl)c2cccnc2c1O` (stereo not drawn) the Potency was 2.24 µM (active). In the case of `CCC(O)(CC)C(=O)N/N=C/c1cc(Br)cc(Br)c1O`, the Potency is reported as 17.8 µM (active). With `Cc1cc(NC(=O)CSc2nccn2-c2cccc(C)c2C)no1` the Potency was “inactive”. With `FC(F)(F)c1nc(-c2cccs2)ncc1-c1nnnn1-c1ccc(Cl)cc1` the Potency was 20 µM (active). For `COc1ccc(N(C(=O)c2snc(C(N)=O)c2N)C(C(=O)NCc2ccc(F)cc2)c2ccc(O)cc2)cc1` (stereo not drawn), the Potency was “inactive”. With `O=[N+]([O-])c1cc(CN2CCN(c3ccccc3)CC2)c(O)c2ncccc12` the Potency was 3.16 µM (active). In the case of `O=C(N/N=C\c1c(O)ccc2ccccc12)c1ccc(S(=O)(=O)N2CCCCC2)cc1`, the Potency is reported as 0.501 µM (active). With `Cc1cc(C2=NNC(=NC3CC3)SC2)c(C)n1-c1ccccc1F` the Potency was 0.126 µM (active). For `Cc1ccc(NC(=O)CSc2n[nH]c(-c3ccccn3)n2)cc1`, the Potency was 2.82 µM (active). For `COC1=CC(=O)C=C(OC)C1(O)CC(C)=O`, the Potency was “inactive”. With `O=C(/C=C/Nc1ccc(S(=O)(=O)Nc2ncccn2)cc1)c1ccc(Cl)c(Cl)c1` the Potency was “inactive”. For `CC(=O)NC(C)c1cc(Cl)c2cccnc2c1O` (stereo not drawn), the Potency was 3.98 µM (active). For `O=C(COC(=O)c1cc([N+](=O)[O-])ccc1N1CCOCC1)Nc1ccc(Cl)cn1`, the Potency was 6.31 µM (active). With `Cc1cc(C)cc(NC(=O)CSc2nc3nc(C)cc(C)c3c(=O)[nH]2)c1` the Potency was 28.2 µM (active). In the case of `CN[C@H]1C[C@H]2c3[nH]c4ccc(-c5ccc(OC)cc5)cc4c3CCN2C(=O)[C@H]1[C@H](C)O`, the Potency is reported as 3.16 µM (active). With `O=C(NNC(=O)c1cnccn1)c1ccc(Cl)c(Cl)c1` the Potency was 15.8 µM (active). For `CCCC(=O)NC(c1ccc(C)cc1)c1ccc2cccnc2c1O` (stereo not drawn), the Potency was 1.58 µM (active). With `Cc1ccc(S(=O)(=O)Nc2cccc3cccnc23)cc1` the Potency was 8.91 µM (active). For `CC(C)(C)S(=O)(=O)/C(C#N)=N/Nc1ccc(Cl)cc1`, the Potency was 20 µM (active). In the case of `O=C1c2cccc3c([N+](=O)[O-])ccc(c23)C(=O)N1c1ccccn1`, the Potency is reported as 3.98 µM (active). For `COc1ccc(/C=C/C(=O)Nc2cccc(S(=O)(=O)N3CCCC3)c2)cc1OC`, the Potency was “inactive”. For `COCCCNCCCOc1ccc(Cl)cc1C(C)(C)C`, the Potency was 15.8 µM (active). With `CC1Cc2cc(-c3csc(NC(=O)Cc4cccs4)n3)ccc2N1S(C)(=O)=O` (stereo not drawn) the Potency was 3.98 µM (active). With `Cc1ccc2c(c1)C1CN(C)CCC1N2C(=S)NC(=O)c1ccc(Br)cc1` (stereo not drawn) the Potency was “inactive”. With `CCCC(=O)NC(c1ccc(OC)cc1)c1ccc2cccnc2c1O` (stereo not drawn) the Potency was 2.24 µM (active). For `CCCCC(=O)N(CCOC)c1nnc(-c2ccccc2C)s1`, the Potency was “inactive”. For `Cc1ccc(S(=O)(=O)NCC(=O)N/N=C/c2ccccc2O)cc1`, the Potency was 3.16 µM (active). For `Fc1ccc2[nH]c3c(N4CCSCC4)ncnc3c2c1`, the Potency was 12.6 µM (active). In the case of `Cc1cc(C)n(-c2nc(NCCN(C)C)c3c4c(sc3n2)COC(C)(C)C4)n1`, the Potency is reported as 3.16 µM (active). For `Cc1cc(N2CCN(C)CC2)ccc1NC(=O)c1ccc(-c2ccc(Cl)cc2)o1`, the Potency was 14.1 µM (active). With `Cc1cc(C)c2nc(N(CCCN(C)C)C(=O)c3ccc4c(c3)OCCO4)sc2c1` the Potency was 28.2 µM (active). For `COC(=O)C1=C(C)N(Cc2ccccc2)C(=NCCc2cccnc2)N[C@H]1c1ccc(Br)cc1`, the Potency was 25.1 µM (active). For `CCCC(=O)NC(c1ccc(Cl)cc1Cl)c1ccc2cccnc2c1O` (stereo not drawn), the Potency was 2.82 µM (active). For `Cn1c(-[n+]2c(-c3ccccc3)cc(-c3ccccc3)cc2-c2ccccc2)nc2c([N+](=O)[O-])cccc21`, the Potency was “inactive”. For `COc1cccc(/C=N/NC(=O)c2nc(-c3ccccc3)cc(-c3ccccc3)n2)c1O`, the Potency was 1 µM (active). For `CCn1c2ccccc2c2cc(/C=N/NC(=O)c3ccc(O)cc3)ccc21`, the Potency was 2.24 µM (active). With `Cc1cc(C)c2nc(NNC(=O)c3ccc(S(=O)(=O)N4CC(C)CC(C)C4)cc3)sc2c1` (stereo not drawn) the Potency was 3.55 µM (active). In the case of `CCCCC(=O)OCC(=O)C1(O)Cc2c(O)c3c(c(O)c2C(OC2CC(NC(=O)C(F)(F)F)C(O)C(C)O2)C1)C(=O)c1c(OC)cccc1C3=O` (stereo not drawn), the Potency is reported as 2.51 µM (active). For `O=C(N/N=C/c1ccccc1O)C1CC(=O)N(c2ccc(Cl)cc2)C1` (stereo not drawn), the Potency was 1.41 µM (active). For `FC(F)(F)c1cc(-c2ccccn2)nc2cc(-c3ccccc3)nn12`, the Potency was “inactive”. For `Cc1cc(=O)[nH]c(N=N/C(=N/Nc2ccccc2C)c2ccccc2)n1`, the Potency was 1.58 µM (active). With `CNC(=O)c1sc(N2N=C3/C(=C/c4ccccc4)CCCC3C2c2ccccc2)nc1C` (stereo not drawn) the Potency was 12.6 µM (active). With `Cc1cc(NCc2ccccn2)n2nc(C)c(-c3ccc(Cl)cc3)c2n1` the Potency was 15.8 µM (active). For `CCc1ccccc1OCC(=O)Nc1nc(-c2cccnc2)cs1`, the Potency was 14.1 µM (active). For `Cn1c(=O)c2c(nc(SCCN3CCOCC3)n2Cc2cccc3ccccc23)n(C)c1=O`, the Potency was “inactive”. With `Cc1onc(-c2ccccc2)c1C(=O)Nc1ccc(S(=O)(=O)NC(C)(C)C)cc1` the Potency was “inactive”. For `COc1cc([N+](=O)[O-])cc(/C=N/NC(=O)c2ccc(NC(=O)c3ccc(C)cc3)cc2)c1O`, the Potency was 1.41 µM (active). With `CN(CC(=O)Nc1ccc(Cl)c(C(F)(F)F)c1)C(=O)c1cccnc1Sc1ccccc1` the Potency was “inactive”. For `CCn1c2ccccc2c2cc(NC(=O)COC(=O)c3ccccc3F)ccc21`, the Potency was 2 µM (active). In the case of `CCCCC(=O)NC(c1ccc(Cl)cc1)c1ccc2cccnc2c1O` (stereo not drawn), the Potency is reported as 1.41 µM (active). For `CCOC(=O)c1c(CSc2nc(C)cc(C)c2C#N)n(C)c2cc(Br)c(OC(C)=O)cc12`, the Potency was “inactive”. With `COc1ccccc1CNc1nc(NCc2ccc(NC(C)=O)cc2)c2sccc2n1` the Potency was 3.16 µM (active). In the case of `CC(=NNc1nc2ccccc2o1)c1ncccn1`, the Potency is reported as 0.199 µM (active). With `O=C(c1ccoc1)N1CCN(c2cc(-c3ccco3)nc3cc(-c4ccccc4)nn23)CC1` the Potency was 25.1 µM (active). With `O=[N+]([O-])c1ccc(NC(c2ccccc2)c2ccc3cccnc3c2O)cc1` (stereo not drawn) the Potency was 1.26 µM (active). For `CCOC(=O)c1c2ccc(OCC(=O)N/N=C/c3ccc(C)cc3)cc2n2ccccc12`, the Potency was 11.2 µM (active). With `CC(C)(C)c1ccc(NC(=O)N2CCCN(c3c(Cl)cncc3Cl)CC2)cc1` the Potency was “inactive”. For `CCN1CCN(C2=C(NS(=O)(=O)c3ccc(C)cc3)C(=O)c3ccccc3C2=O)CC1`, the Potency was 3.16 µM (active). For `CCCC(=O)NC(c1ccc(C(C)C)cc1)c1ccc2cccnc2c1O` (stereo not drawn), the Potency was 0.178 µM (active). With `OC(c1cc(F)cc(Cl)c1)c1ncc(-c2cccc(C(F)(F)F)c2)[nH]1` (stereo not drawn) the Potency was 3.16 µM (active). In the case of `CCc1ccc(-c2csc(NC(=O)C3CC(=O)N(c4ccc5c(c4)OCCO5)C3)n2)cc1` (stereo not drawn), the Potency is reported as 11.2 µM (active). For `COc1ccc(Cc2nnc(N/N=C/c3ccc(O)cc3)[nH]c2=O)cc1OC`, the Potency was 0.631 µM (active). For `COc1cc(NC(=O)N2CCc3nc(Nc4cc(Cl)cc(Cl)c4)ncc3C2)cc(OC)c1OC`, the Potency was 3.98 µM (active). In the case of `COc1cc(/C=N\NC(=O)CC#N)ccc1OC/C=C/c1ccccc1`, the Potency is reported as 28.2 µM (active). For `O=C(N/N=C/c1cc(Br)ccc1OC(=O)c1ccc(Br)cc1)c1ccncc1`, the Potency was 2.82 µM (active). In the case of `O=c1[nH]c(CN2CCN(c3ncccn3)CC2)nc2c(Br)cc(Br)cc12`, the Potency is reported as 2.82 µM (active). With `CCOC(=O)C(NS(=O)(=O)c1ccc(C)cc1)(C(F)(F)F)P(=O)(OCC(C)C)OCC(C)C` (stereo not drawn) the Potency was “inactive”. With `CCCc1nc2c(c(=O)c3ccccc3n2C)c(=O)n1C1CCCCCC1` the Potency was 14.1 µM (active). In the case of `COc1ccccc1C(=O)Nc1nc(-c2ccc(S(=O)(=O)N3CCOCC3)cc2)cs1`, the Potency is reported as 3.98 µM (active).
